Laboratory results reported in PubChem BioAssay (EPA / NIEHS).
The source made the active and inactive calls. Rule for the calls: active = hit-call score of the fitted dose curve at least 0.9, where 1 is the maximum; inactive = score below 0.9.

How the values were obtained:
[1] = BSK_CASM3C_SRB: Viability Assessment in the BioMAP Diversity Plus: CASM3C Assay (AID 2283050); conditions: primary human coronary artery smooth muscle cells;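 note: cells exposed to compound for 24 h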
[2] = read-out: Thrombomodulin, THBD (gene 7056); assay: BSK_CASM3C_Thrombomodulin: BioMAP Diversity Plus: CASM3C Assay for Thrombomodulin Biomarker Activity (AID 2283051); conditions: primary human coronary artery smooth muscle cells; actives raise or lower the signal;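 note: thrombomodulin protein level measured by ELISA 24 h after dosing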
[3] = read-out: Tissue Factor, F3 (gene 2152); assay: BSK_CASM3C_TissueFactor: BioMAP Diversity Plus: CASM3C Assay for Tissue Factor Biomarker Activity (AID 2283052); conditions: primary human coronary artery smooth muscle cells; actives raise or lower the signal;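 note: cell surface tissue factor protein level read by ELISA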
[4] = read-out: Interferon-gamma inducible Protein 10 (IP10), CXCL10 (gene 3627); assay: BSK_hDFCGF_IP10: BioMAP Diversity Plus: hDFCGF Assay for Interferon-gamma inducible Protein 10 (IP10) Biomarker Activity (AID 2283053); conditions: primary human foreskin fibroblasts; actives raise or lower the signal
Procedure, shortened: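 ELISA quantification of IP-10 after a 24 h chemical exposure of human dermal foreskin fibroblast primary cultures. Both increases and decreases versus DMSO fitted.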

[5] = read-out: Urokinase-type plasminogen activator receptor (uPAR), PLAUR (gene 5329); assay: BSK_CASM3C_uPAR: BioMAP Diversity Plus: CASM3C Assay for Urokinase-type plasminogen activator receptor (uPAR) Biomarker Activity (AID 2283054); conditions: primary human coronary artery smooth muscle cells; actives raise or lower the signal;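 note: cell-surface uPAR protein level quantified by ELISA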
[6] = read-out: Vascular cell adhesion molecule 1 (VCAM1), VCAM1 (gene 7412); assay: BSK_CASM3C_VCAM1: BioMAP Diversity Plus: CASM3C Assay for Vascular cell adhesion molecule 1 (VCAM1) Biomarker Activity (AID 2283055); conditions: primary human coronary artery smooth muscle cells; actives raise or lower the signal;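 note: VCAM-1 protein level quantified by ELISA on the cells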
[7] = read-out: Collagen III, COL3A1 (gene 1281); assay: BSK_hDFCGF_CollagenIII: BioMAP Diversity Plus: hDFCGF Assay for Collagen III Biomarker Activity (AID 2283056); conditions: primary human foreskin fibroblasts; actives raise or lower the signal
Procedure, shortened: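 Cells: human foreskin fibroblasts, primary. Dosing followed by 24 h incubation, then ELISA for collagen III. Both increases and decreases scored relative to DMSO.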

[8] = read-out: Epidermal growth factor receptor (EGFR), EGFR (gene 1956); assay: BSK_hDFCGF_EGFR: BioMAP Diversity Plus: hDFCGF Assay for Epidermal growth factor receptor (EGFR) Biomarker Activity (AID 2283057); conditions: primary human foreskin fibroblasts; actives raise or lower the signal
Procedure, shortened: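 EGFR levels by ELISA in human dermal fibroblast cultures, 24 h post-treatment, fitted bidirectionally versus DMSO. Parallel wells stained with sulforhodamine B to detect overt cytotoxicity.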

[9] = read-out: Interleukin-8 (IL8), CXCL8 (gene 3576); assay: BSK_hDFCGF_IL8: BioMAP Diversity Plus: hDFCGF Assay for Interleukin-8 (IL8) Biomarker Activity (AID 2283058); conditions: primary human foreskin fibroblasts; actives raise or lower the signal
Procedure, shortened: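 IL-8 levels from compound-treated primary human fibroblasts were read by ELISA at 24 h, with DMSO serving as baseline for bidirectional fitting.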

[10] = BSK_hDFCGF_Proliferation: Cell Proliferation Assessment in the BioMAP Diversity Plus: hDFCGF Assay (AID 2283059); conditions: primary human foreskin fibroblasts;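 note: curves fitted for both rise and fall of signal versus DMSO baseline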
Procedure, shortened: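 This proliferation readout used SRB total-protein staining of human foreskin fibroblasts […], normalized to DMSO with bidirectional curve fitting.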

[11] = read-out: Macrophage colony-stimulating factor (MCSF), CSF1 (gene 1435); assay: BSK_hDFCGF_MCSF: BioMAP Diversity Plus: hDFCGF Assay for Macrophage colony-stimulating factor (MCSF) Biomarker Activity (AID 2283060); conditions: primary human foreskin fibroblasts; actives raise or lower the signal
Procedure, shortened: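 M-CSF levels, determined by ELISA, are taken at 24 h after dosing human skin fibroblasts. Responses in either direction are fitted with DMSO serving as the baseline.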

[12] = BSK_hDFCGF_SRB: Viability Assessment in the BioMAP Diversity Plus: hDFCGF Assay (AID 2283061); conditions: primary human foreskin fibroblasts;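 note: cells exposed to compound for 24 h before the read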
Procedure, shortened: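 Cells were dosed with test chemical, cultured 24 h, fixed with 10% TCA, then stained with 0.1% SRB and read at 560 nm. The fibroblasts were human foreskin primary cells, and DMSO served as baseline.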

[13] = read-out: TIMP metallopeptidase inhibitor 1 (TIMP1), TIMP1 (gene 7076); assay: BSK_hDFCGF_TIMP1: BioMAP Diversity Plus: hDFCGF Assay for TIMP metallopeptidase inhibitor 1 (TIMP1) Biomarker Activity (AID 2283062); conditions: primary human foreskin fibroblasts; actives raise or lower the signal
Procedure, shortened: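 Fibroblasts from human foreskin are treated with test chemical and harvested at 24 h. TIMP-1 is quantified by ELISA, and gain or loss of signal is scored against DMSO.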

[14] = read-out: Monokine induced gamma interferon (MIG), CXCL9 (gene 4283); assay: BSK_hDFCGF_MIG: BioMAP Diversity Plus: hDFCGF Assay for Monokine induced gamma interferon (MIG) Biomarker Activity (AID 2283063); conditions: primary human foreskin fibroblasts; actives raise or lower the signal
Procedure, shortened: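 MIG signal, determined by ELISA, reflects 24 h chemical exposure of human skin primary fibroblasts. DMSO serves as negative control and baseline.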

[15] = read-out: Matrix Metallopeptidase 1 (MMP1), MMP1 (gene 4312); assay: BSK_hDFCGF_MMP1: BioMAP Diversity Plus: hDFCGF Assay for Matrix Metallopeptidase 1 (MMP1) Biomarker Activity (AID 2283064); conditions: primary human foreskin fibroblasts; actives raise or lower the signal
Procedure, shortened: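 Human foreskin fibroblasts exposed to chemical for 24 h; MMP1 detected by ELISA, with DMSO as baseline for bidirectional fitting.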

[16] = read-out: Vascular cell adhesion molecule 1 (VCAM1), VCAM1 (gene 7412); assay: BSK_hDFCGF_VCAM1: BioMAP Diversity Plus: hDFCGF Assay for Vascular cell adhesion molecule 1 (VCAM1) Biomarker Activity (AID 2283065); conditions: primary human foreskin fibroblasts; actives raise or lower the signal
Procedure, shortened: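 Cells are dosed, cultured for 24 h, then VCAM-1 is quantified by ELISA; signal increases and decreases are both fitted relative to DMSO.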

[17] = read-out: Plasminogen activator inhibitor-1 (PAI1), SERPINE1 (gene 5054); assay: BSK_hDFCGF_PAI1: BioMAP Diversity Plus: hDFCGF Assay for Plasminogen activator inhibitor-1 (PAI1) Biomarker Activity (AID 2283066); conditions: primary human foreskin fibroblasts; actives raise or lower the signal
Procedure, shortened: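 PAI-1 levels in human dermal foreskin fibroblasts were quantified by ELISA 24 h after dosing, with gain or loss analysed against DMSO. Overt cytotoxicity was checked by sulforhodamine B total-protein staining in parallel cultures.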

[18] = read-out: Intercellular Adhesion Molecule 1 (ICAM1), ICAM1 (gene 3383); assay: BSK_KF3CT_ICAM1: BioMAP Diversity Plus: KF3CT Assay for Intercellular Adhesion Molecule 1 (ICAM1) Biomarker Activity (AID 2283067); conditions: primary human keratinocytes with fibroblasts; actives raise or lower the signal
Procedure, shortened: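 Dose the keratinocyte/fibroblast co-culture, wait 24 h, measure ICAM-1 by ELISA, then fit increases or decreases against DMSO. Cytotoxicity is checked in parallel cultures by SRB total-protein staining.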

[19] = read-out: Interferon-gamma inducible Protein 10 (IP10), CXCL10 (gene 3627); assay: BSK_KF3CT_IP10: BioMAP Diversity Plus: KF3CT Assay for Interferon-gamma inducible Protein 10 (IP10) Biomarker Activity (AID 2283068); conditions: primary human keratinocytes with fibroblasts; actives raise or lower the signal
Procedure, shortened: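 Signal is secreted/surface IP-10 by ELISA in a human primary skin co-culture of keratinocytes and foreskin fibroblasts, taken 24 h post-dosing; DMSO served as negative control.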

[20] = BSK_KF3CT_SRB: Viability Assessment in the BioMAP Diversity Plus: KF3CT Assay (AID 2283069); conditions: primary human keratinocytes with fibroblasts;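 note: fitted for both signal gain and loss against DMSO baseline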
Procedure, shortened: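 Overt cytotoxicity is assessed as total protein by sulforhodamine B staining in parallel human skin co-cultures at 24 h after dosing. DMSO serves as negative control and baseline.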

Measured: AC50

CCCCOCCOP(=O)(OCCOCCCC)OCCOCCCC
active: [3] 1990 nM | [6] 16 nM | [7] 16 nM
inactive: [1] | [2] | [4] | [5] | [8] | [9] | [10] | [11] | [12] | [13] | [14] | [15] | [16] | [17] | [18] | [19]

COP(=O)(O)OC
inactive: [1] | [2] | [3] | [4] | [5] | [6] | [7] | [8] | [9] | [10] | [11] | [12] | [13] | [14] | [15] | [17] | [18] | [19]

O=[N+]([O-])c1ccccc1
inactive: [1] | [2] | [3] | [4] | [5] | [6] | [7] | [8] | [9] | [10] | [11] | [12] | [13] | [14] | [15] | [16] | [17] | [18] | [19] | [20]

CCC1(c2ccccc2)C(=O)N=C(O)NC1=O (centres undefined)
inactive: [1] | [2] | [3] | [4] | [5] | [6] | [7] | [8] | [9] | [10] | [11] | [12] | [13] | [14] | [15] | [16] | [17] | [18] | [19] | [20]

Cc1c([N+](=O)[O-])cc2c(c1[N+](=O)[O-])C(C)(C)CC2(C)C
active: [2] 7740 nM | [5] 384 nM | [7] 3320 nM | [10] 20000 nM | [11] 3020 nM
inactive: [1] | [3] | [4] | [6] | [8] | [9] | [12] | [13] | [14] | [15] | [16] | [17] | [18] | [19] | [20]

O=C(O)C(Cl)Cl
inactive: [1] | [2] | [3] | [4] | [5] | [6] | [7] | [8] | [9] | [10] | [11] | [12] | [13] | [14] | [15] | [17] | [18] | [19]

CCOc1ccc(C(C)(C)COCc2cccc(Oc3ccccc3)c2)cc1
active: [2] 10700 nM | [11] 2260 nM
inactive: [1] | [3] | [4] | [5] | [6] | [7] | [8] | [9] | [10] | [12] | [13] | [14] | [15] | [16] | [17] | [18] | [19] | [20]

CC(Cc1ccc(OCC(=O)O)cc1)NCC(O)c1csc(C(F)(F)F)n1 (centres undefined)
inactive: [1] | [2] | [3] | [4] | [5] | [6] | [7] | [8] | [9] | [10] | [11] | [12] | [13] | [14] | [15] | [17] | [18] | [19]

CCOP(=S)(S)OCC
inactive: [1] | [2] | [3] | [4] | [5] | [6] | [7] | [8] | [9] | [11] | [12] | [13] | [14] | [15] | [16] | [17] | [18] | [19] | [20]
active: [10] 12600 nM

C=CC(=O)OCC(CC)(COC(=O)C=C)COC(=O)C=C
active: [1] 2210 nM | [3] 847 nM | [4] 1710 nM | [5] 1970 nM | [6] 1650 nM | [7] 1030 nM | [8] 1590 nM | [9] 3170 nM | [10] 795 nM | [11] 2110 nM | [12] 1320 nM | [13] 1110 nM | [14] 1400 nM | [15] 3850 nM | [17] 1080 nM | [18] 2160 nM | [19] 3170 nM
inactive: [2]

O=[N+]([O-])c1ccc(Cl)c(Cl)c1
inactive: [1] | [2] | [3] | [4] | [5] | [6] | [7] | [8] | [9] | [10] | [11] | [12] | [13] | [14] | [15] | [16] | [17] | [18] | [19] | [20]

CCOP(=S)(OCC)SCS(=O)(=O)CC
inactive: [1] | [2] | [3] | [4] | [5] | [6] | [7] | [8] | [9] | [10] | [11] | [12] | [13] | [14] | [15] | [17] | [18] | [19]

Cc1ccc2c(c1N)C(=O)c1ccccc1C2=O
active: [5] 20000 nM | [7] 20000 nM
inactive: [1] | [2] | [3] | [4] | [6] | [8] | [9] | [10] | [11] | [12] | [13] | [14] | [15] | [16] | [17] | [18] | [19] | [20]
